A short description of assay [1]: anti-His antibody binders, primary screen, artefact control for SMM control protein annotation, biochemical, small-molecule microarray, 635 nm fluorescence (AID 1128).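 Also: score merges feature fluorescence with signal-to-noise for each printed compound spot.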 Conditions: anti-His Alexa647 antibody binding, higher = more signal.
The test system of assay [2] is Human papillomavirus type 1a E7 protein (residues 1-88). Put plainly: HPV1a E7 small-molecule binders, primary screen, biochemical, small-molecule microarray, residues 1-88, 635 nm (AID 1129). Conditions: small-molecule microarray binding, fluorescence 635 nm; higher = more signal.
The target in assay [3] is Focal adhesion kinase 1 (Homo sapiens) (UniProt Q05397). Put plainly: small-molecule microarray binders of FAK, primary screen, biochemical, 635/667 nm fluorescence, BSA, DTT (AID 1130).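 Also: composite of spot emission at 667 nm and signal to noise over triplicate slides.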 Conditions: PTK2 binding, 635 nm fluorescence, higher = more signal.
In assay [4] the test system is Fibrinogen (Alexa647-labelled). Put plainly: fibrinogen binders on compound microarrays, profiling panel, artefact control for SMM control-protein annotation, biochemical, small-molecule microarray, 635/667 nm fluorescence (AID 1131).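 Also: z-score merges 667 nm fluorescence with per-spot signal-to-noise over triplicate slides.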 Conditions: fibrinogen-A647 binding fluorescence, higher = more signal.
The target in assay [5] is Follistatin (Homo sapiens) (UniProt P19883). Put plainly: follistatin binders on small-molecule microarrays, primary screen, biochemical, small-molecule microarray, 635/667 nm fluorescence (AID 1132). Conditions: FST binding, 635 nm fluorescence, higher = more signal.
Assay [6] concerns the target Fibroblast growth factor 2 (Homo sapiens) (UniProt P09038). The assay is described as follows: FGF2 binders on small-molecule microarrays, primary screen, biochemical, small-molecule microarray, 635/667 nm fluorescence (AID 1133). Conditions: small-molecule microarray binding, FGF2, fluorescence 635/667; higher = more signal.
Assay [7] in a line: mitochondrial membrane potential change in A549 cells, profiling panel, cell-based, JC-1 fluorescence, basal, 24 h, 100 nL (AID 1138).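 Also: A549 lung adenocarcinoma cells under basal conditions with no added stimulus; test concentration not given here.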 Conditions: higher = more signal.
For the next assay, the system named is Lefty1. The assay is described as follows: Lefty1 binders on small-molecule microarrays, primary screen, biochemical, small-molecule microarray, 635/667 nm fluorescence (AID 1139). Conditions: small-molecule microarray binding, fluorescence 635/667; higher = more signal.
Assay [8] concerns wheat germ agglutinin (Triticum aestivum), Alexa647-labelled. The assay is described as follows: wheat germ agglutinin binders on compound microarrays, profiling panel, artefact control for SMM control-protein annotation, biochemical, small-molecule microarray, 635/667 nm fluorescence (AID 1140).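 Also: score merges 667 nm feature emission with signal to noise over triplicate slides.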 Conditions: WGA-A647 binding, 635 nm fluorescence, higher = more signal.
Assay [9] has as its target Luciferin 4-monooxygenase (Photinus pyralis) (UniProt P08659). The assay is described as follows: firefly luciferase enzyme inhibitors, primary screen, biochemical, luminescence, purified enzyme, 2006 set (AID 1141).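 Also: cell-free assay with purified firefly luciferase at 100 ng per well in PBS; test concentration not given here.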 Conditions: SteadyGlo luminescence, 30 min, higher = more signal, called active from +8 up or from −8 down.
The subject of assay [10] is Wnt5a (protein binding on small-molecule microarray). Put plainly: Wnt5a binders on small-molecule microarray, primary screen, biophysical, 635/667 nm fluorescence (AID 1142).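 Also: fluorescence read at 667 nm with signal to noise per printed feature.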 Conditions: 635 nm fluorescence, higher = more signal.
A short description of assay [11]: cell viability in Huh7 cells, primary screen, cytotoxicity control for HCV replication inhibitor project, CellTiter-Glo luminescence, basal, 48 h (AID 1143).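 Also: Huh7 hepatoma cells carrying a hepatitis C replication reporter with no stimulus; test concentration not given here.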 Conditions: Huh7 HCV replicon, higher = more signal, called active from +8 up or from −8 down.
Assay [12] can be described thus: P. aeruginosa biofilm formation inhibitors, primary screen, PAO1 strain, BacTiter-Glo luminescence, LB-PBS (AID 1144). Conditions: 12 h, higher = more signal.
Assay [13] can be described thus: CREB reporter modulators without forskolin, primary screen, cell-based, PC12, CRE-LacZ reporter, unstimulated (AID 1145). Conditions: no forskolin, luminescence, 4.5 h, higher = more signal, called active from +8 up or from −8 down.
Assay [14] can be described thus: CREB reporter modulators under forskolin, primary screen, cell-based, PC12, CRE-LacZ reporter, forskolin-stimulated (AID 1146).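 Also: PC12 cells with 6xCRE LacZ reporter stimulated by forskolin 10 µM; beta-galactosidase reporter signal reflecting CREB driven transcription.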 Conditions: luminescence, 4.5 h, higher = more signal, called active from +8 up or from −8 down.
The target in assay [15] is Streptavidin (Streptomyces avidinii) (UniProt P22629). Put plainly: streptavidin binders on small-molecule microarray, primary screen, artefact control for SMM compound annotation, biophysical, 635/667 nm fluorescence (AID 1147).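 Also: signal reflects streptavidin binding to arrayed compounds as a control protein.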 Conditions: streptavidin binding, higher = more signal.
The nature of assay [16]: small-molecule binders of probe aInhba, primary screen, biochemical, small-molecule microarray, 635/667 nm fluorescence (AID 1148).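 Also: score merges 667nm spot fluorescence with signal-to-noise for antibody binding to printed compounds.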 Conditions: higher = more signal.
The target of assay [17] is Torsin-1A (Homo sapiens) (UniProt O14656). Put plainly: torsin A binders from cell lysate, primary screen, small-molecule microarray, wild-type, 635/667 nm (AID 1149). Conditions: COS7 hTOR1A-WT lysate, 635 nm fluorescence, higher = more signal.
For assay [18] the target is unchanged. Put plainly: small-molecule binders of mutant TOR1A in lysate, primary screen, cell lysate, small-molecule microarray, COS7 lysate, 635/667 nm fluorescence (AID 1150).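 Also: score pools 667 nm emission and signal to noise measuring lysate protein binding.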 Conditions: COS7 hTOR1A mutant lysate, 635 nm fluorescence, higher = more signal.
Assay [19] relates to Sonic hedgehog protein (Shh). The assay is described as follows: small-molecule binders of Shh protein, primary screen, biochemical, small-molecule microarray, 635/667 nm fluorescence (AID 1151).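 Also: Shh protein binding to compounds spotted on small-molecule microarray slides; score combines spot fluorescence intensity with signal-to-noise across triplicate slides.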 Conditions: small-molecule microarray binding, 635 nm fluorescence; higher = more signal.

This note sets out measurements from PubChem BioAssay.

Molecules are shown by their SMILES. “And” between values parts separate entries of the source, which are not always exact repeats. Equal values may be shown once. The source made the active and inactive calls. Unless noted, no rule for the calls is given here.

Sequence of Torsin-1A (Homo sapiens) (O14656 whole entry, looked up): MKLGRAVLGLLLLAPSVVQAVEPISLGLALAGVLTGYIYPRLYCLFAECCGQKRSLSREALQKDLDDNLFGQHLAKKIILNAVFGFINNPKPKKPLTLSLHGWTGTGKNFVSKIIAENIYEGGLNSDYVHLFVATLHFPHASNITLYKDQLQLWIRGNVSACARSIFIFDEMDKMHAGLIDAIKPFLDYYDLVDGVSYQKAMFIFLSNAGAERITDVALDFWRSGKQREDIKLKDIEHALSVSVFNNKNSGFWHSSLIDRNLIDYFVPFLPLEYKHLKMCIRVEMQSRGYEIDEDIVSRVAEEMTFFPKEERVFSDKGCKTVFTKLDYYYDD
Sequence of Fibroblast growth factor 2 (Homo sapiens) (P09038 whole entry, looked up): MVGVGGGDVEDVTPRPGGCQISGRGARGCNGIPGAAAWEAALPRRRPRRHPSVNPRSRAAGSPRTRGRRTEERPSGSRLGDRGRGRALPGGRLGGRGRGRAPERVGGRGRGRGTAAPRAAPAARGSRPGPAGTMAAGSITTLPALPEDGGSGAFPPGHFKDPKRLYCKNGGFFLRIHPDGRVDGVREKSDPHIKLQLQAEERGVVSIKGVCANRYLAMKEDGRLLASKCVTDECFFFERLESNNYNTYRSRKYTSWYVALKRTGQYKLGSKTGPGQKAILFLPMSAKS
Sequence of Focal adhesion kinase 1 (Homo sapiens) (Q05397 whole entry, looked up): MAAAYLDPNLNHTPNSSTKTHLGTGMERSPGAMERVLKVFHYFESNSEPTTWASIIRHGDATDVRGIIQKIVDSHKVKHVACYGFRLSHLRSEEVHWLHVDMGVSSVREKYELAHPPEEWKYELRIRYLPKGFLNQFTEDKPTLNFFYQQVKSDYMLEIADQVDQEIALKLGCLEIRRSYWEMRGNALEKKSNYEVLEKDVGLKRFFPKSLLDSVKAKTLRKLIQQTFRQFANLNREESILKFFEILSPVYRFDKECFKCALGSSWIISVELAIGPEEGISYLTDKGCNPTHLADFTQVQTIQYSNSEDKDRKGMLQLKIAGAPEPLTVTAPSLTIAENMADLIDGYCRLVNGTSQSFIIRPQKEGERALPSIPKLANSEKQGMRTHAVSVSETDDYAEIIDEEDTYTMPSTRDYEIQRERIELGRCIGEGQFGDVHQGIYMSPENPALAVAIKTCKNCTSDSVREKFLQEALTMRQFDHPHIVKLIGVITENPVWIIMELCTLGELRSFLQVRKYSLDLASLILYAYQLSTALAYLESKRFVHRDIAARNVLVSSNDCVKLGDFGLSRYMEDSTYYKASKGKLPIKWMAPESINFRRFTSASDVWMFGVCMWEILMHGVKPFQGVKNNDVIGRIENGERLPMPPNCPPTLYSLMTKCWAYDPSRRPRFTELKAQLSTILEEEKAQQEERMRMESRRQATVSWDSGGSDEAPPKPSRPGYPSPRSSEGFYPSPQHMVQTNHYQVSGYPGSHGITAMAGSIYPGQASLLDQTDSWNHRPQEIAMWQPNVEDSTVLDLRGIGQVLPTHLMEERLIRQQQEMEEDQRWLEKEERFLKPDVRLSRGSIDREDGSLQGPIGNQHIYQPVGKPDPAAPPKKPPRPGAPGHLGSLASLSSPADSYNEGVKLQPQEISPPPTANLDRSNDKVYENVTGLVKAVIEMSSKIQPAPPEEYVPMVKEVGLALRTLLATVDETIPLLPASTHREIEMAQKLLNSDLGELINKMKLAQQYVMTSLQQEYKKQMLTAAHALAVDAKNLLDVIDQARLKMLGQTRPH
Sequence of Follistatin (Homo sapiens) (P19883 whole entry, looked up): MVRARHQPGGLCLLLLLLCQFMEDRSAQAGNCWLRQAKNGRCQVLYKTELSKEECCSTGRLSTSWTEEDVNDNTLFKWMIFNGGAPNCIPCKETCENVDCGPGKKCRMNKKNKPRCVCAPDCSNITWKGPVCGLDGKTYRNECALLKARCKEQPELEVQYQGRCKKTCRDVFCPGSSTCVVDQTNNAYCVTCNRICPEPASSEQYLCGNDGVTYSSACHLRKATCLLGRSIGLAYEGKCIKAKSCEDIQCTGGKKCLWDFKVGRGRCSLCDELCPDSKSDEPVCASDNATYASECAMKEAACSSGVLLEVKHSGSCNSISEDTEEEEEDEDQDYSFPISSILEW
Sequence of Streptavidin (Streptomyces avidinii) (P22629 whole entry, looked up): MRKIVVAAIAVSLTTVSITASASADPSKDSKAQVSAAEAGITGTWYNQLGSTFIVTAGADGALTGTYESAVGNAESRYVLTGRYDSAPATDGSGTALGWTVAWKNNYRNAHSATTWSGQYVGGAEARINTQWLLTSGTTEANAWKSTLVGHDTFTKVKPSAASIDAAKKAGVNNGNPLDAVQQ
Sequence of Luciferin 4-monooxygenase (Photinus pyralis) (P08659 whole entry, looked up): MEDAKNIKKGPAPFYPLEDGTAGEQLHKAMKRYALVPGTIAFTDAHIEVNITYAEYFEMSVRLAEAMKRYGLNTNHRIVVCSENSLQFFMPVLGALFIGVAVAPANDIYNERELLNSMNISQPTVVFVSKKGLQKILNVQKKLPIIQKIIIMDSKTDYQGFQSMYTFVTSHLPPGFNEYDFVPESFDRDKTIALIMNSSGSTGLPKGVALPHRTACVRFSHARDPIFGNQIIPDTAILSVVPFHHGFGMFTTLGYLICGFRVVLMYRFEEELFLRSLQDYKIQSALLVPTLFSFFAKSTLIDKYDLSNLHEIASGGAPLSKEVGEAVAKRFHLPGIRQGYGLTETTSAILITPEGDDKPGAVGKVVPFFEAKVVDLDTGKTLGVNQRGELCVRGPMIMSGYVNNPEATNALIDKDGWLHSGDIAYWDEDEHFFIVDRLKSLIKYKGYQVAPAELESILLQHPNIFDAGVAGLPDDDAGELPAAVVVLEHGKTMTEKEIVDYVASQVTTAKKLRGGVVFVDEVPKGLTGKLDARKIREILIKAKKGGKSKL

`CN1C(=O)C2CC=C([C@H]3Oc4ccccc4S(=O)(=O)N4CCC[C@@H]34)CC2C1=O` (some centres undefined): the composite z-score was 0.009 and -0.183 in assay [1]; -0.984 and -0.409 in assay [2]; 0.285 and 0.14 in [3]; 0.0887 and -1.25 in assay [4]; -0.375 and -0.417 in [5]; -0.19 and -0.132 in [6]. In addition, the composite z-score in the assay with Lefty1 is -0.499 and 0.192; in assay [8], -0.213 and -1.39; in assay [10], -0.0808 and 0.53; in assay [15], -0.0329 and -0.212; in [16] it was -0.0963 and -0.0874; with Torsin-1A (Homo sapiens) [17], -0.0871 and -0.296. Also, the composite z-score with Torsin-1A (Homo sapiens) [18] is 0.075 and -0.165; in [19], -0.306 and -0.272. Further, the z-score was -0.719 and -0.239 in assay [7]; 0.156 (inactive) and 0.737 (inactive) in assay [9]; 0.0836 (inactive) and -0.243 (inactive) in assay [11]; -0.129 (inactive) and -0.419 (inactive) in assay [12]; -1.32 (inactive) and -0.327 (inactive) in assay [13]; 0.123 (inactive) and 0.707 (inactive) in assay [14].
With `CO[C@@H]1COC(=O)[C@H](Cc2ccccc2)NC(=O)CC=C[C@@H](C)[C@H](OC)COC(=O)[C@@H](C)NC(=O)CC=C[C@H]1C`, the composite z-score was 0.106 and 0.0473 in assay [1]; -0.184 and -0.37 in [2]; -0.129 and 0.183 in [3]; -0.116 and -0.231 in [4]; 1.32 and 1.18 in [5]; 1.58 and 1.35 in assay [6]. Also, the composite z-score in the assay on Lefty1 is 1.54 and 1.35; in assay [8] it was -0.714 and -0.807; in [10] it was -0.21 and 0.189; in assay [15], -0.0436 and -0.304; in assay [16], -0.0986 and -0.319; with Torsin-1A (Homo sapiens) [17] it was 1.37 and 0.668. Further, the composite z-score is 0.671 and 0.335 with Torsin-1A (Homo sapiens) [18]; 2.07 and 1.98 in [19]. For the same compound, the z-score is 1.24 and 0.944 in assay [7]; -0.554 (inactive) and -1.49 (inactive) in assay [9]; -0.656 (inactive) and -1.53 (inactive) in assay [11]; 0.345 (inactive) and -0.39 (inactive) in assay [13]; -0.95 (inactive) and -1.65 (inactive) in assay [14].
As for `CC(C)C(=O)N[C@@H]1CCCN1C(=O)C=Cc1ccccc1`, the composite z-score was found to be 0.108 in assay [1]; 0.746 in [2]; 0.746 in assay [3]; 0.494 in [4]; 0.541 in assay [5]; 0.565 in assay [6]. Besides, the composite z-score in the assay on Lefty1 is 0.813; in assay [8] it was -0.0087; in [10], -0.0494; in assay [15], 0.504; in assay [16], -0.0216; in the assay with Torsin-1A (Homo sapiens) [17], 0.841. Besides, the composite z-score with Torsin-1A (Homo sapiens) [18] came out at 0.448; in assay [19] it was 0.605. For the same compound, the z-score is 1.81 in [7]; -0.489 (inactive) in assay [9]; 0.135 (inactive) in assay [11]; 1.06 (inactive) in assay [12]; 0.56 (inactive) in assay [13]; 0.685 (inactive) in [14].
Regarding `CO[C@H]1COC(=O)[C@H](C)NC(=O)CC=C[C@@H](C)[C@H](OC)COC(=O)CC=C[C@@H]1C`, the composite z-score was -0.284 in [1]; -1.4 in assay [2]; -0.348 in [3]; -1.86 in assay [4]; 1.28 in [5]; 1.71 in assay [6]. The composite z-score was 1.62 with Lefty1; -0.655 in [8]; 0.155 in [10]; 0.14 in assay [15]; -0.237 in assay [16]; 1.85 with Torsin-1A (Homo sapiens) [17]. The composite z-score is 1.81 in the assay with Torsin-1A (Homo sapiens) [18] and 1.62 in assay [19]. For the same compound, the z-score in assay [7] was 0.106; in [9], -0.885 (inactive); in assay [11] it was 0.0447 (inactive); in [12] it was -0.506 (inactive); in assay [13], 1.51 (inactive); in [14] it was -0.41 (inactive).
Consider `COC(=O)[C@H](C)NC(=O)CCC1CC(OC(=O)NCCc2ccc(F)cc2)CC2(CCCC(COC(=O)NCCCN3CCCC3=O)O2)O1` (some centres undefined), for which the composite z-score in assay [1] came out at 0.944; in assay [2], 1.17; in [3] it was 0.534; in assay [4] it was 0.872; in assay [5], 1.03; in assay [6], 1.3. Also, the composite z-score is 1.55 with Lefty1; 0.526 in assay [8]; 0.29 in [10]; 0.953 in assay [15]; 0.117 in assay [16]; 0.273 with Torsin-1A (Homo sapiens) [17]. The values for the composite z-score (in the assay with Torsin-1A (Homo sapiens) [18]; in [19]) were 0.268 and 1.07, respectively. Moreover, the z-score was -0.498 in [7]; 0.824 (inactive) in assay [9]; -0.959 (inactive) in [11]; 0.0154 (inactive) in [12]; -0.704 (inactive) in assay [13]; 0.597 (inactive) in [14].
As to `CC(C)=NO[C@@H](C)c1cc(-c2c(C)cc(C)cc2C)no1`, the composite z-score is 1.01 in [1]; -0.705 in assay [2]; 0.0218 in [3]; -0.268 in assay [4]; 0.0215 in assay [5]; 0.0248 in assay [6]. Moreover, the composite z-score was 0.0782 in the assay on Lefty1; -0.418 in [8]; -0.278 in assay [10]; 0.186 in assay [15]; -0.128 in [16]; 0.0381 with Torsin-1A (Homo sapiens) [17]. Moreover, the composite z-score was -0.281 with Torsin-1A (Homo sapiens) [18] and -0.104 in assay [19]. Further, the z-score in [7] was -0.114; in [9], 0.389 (inactive); in [11], -2.11 (inactive); in assay [12] it was -1.37 (inactive); in assay [13], 1.49 (inactive); in [14], -0.49 (inactive).
As to `CC(C)=CCCC(C)=CCON=C1C[C@@H](O)[C@@H](O)[C@@H]2[C@@H]3C(=O)N([C@@H](C)c4ccccc4)C(=O)[C@@H]3CC[C@H]12`, the composite z-score came out at 0.798 in assay [1]; 1.01 in [2]; 0.89 in assay [3]; 0.558 in assay [4]; 0.676 in [5]; 0.364 in assay [6]. Further, the composite z-score in the assay on Lefty1 is 0.581; in [8], 0.324; in [10], 0.111; in [15], 0.0138; in assay [16], -0.233; with Torsin-1A (Homo sapiens) [17], 0.594. Besides, the values for the composite z-score (with Torsin-1A (Homo sapiens) [18]; in assay [19]) were 0.26 and 1.18, respectively. Moreover, the z-score in assay [7] was 0.824; in [9], -0.677 (inactive); in assay [11], -3.97 (inactive); in assay [12] it was 1.09 (inactive); in [13] it was -0.295 (inactive); in assay [14], -0.323 (inactive).
As for `C=CCN(Cc1ccccc1)C(=O)C1N(CCCCCCO)C(=O)C2C(C(=O)O)C3C=CC21O3` (centres undefined), the composite z-score in [1] is 0.193 and -0.664; in assay [2], -0.363 and -0.297; in assay [3], 0.0147 and -0.339; in assay [4], -0.923 and -1.99; in assay [5], -1.42 and -1.07; in assay [6], -1.88 and -2.94. The composite z-score in the assay with Lefty1 is -1.84 and -1.78; in assay [8] it was -0.834 and -0.785; in assay [10], -1.02 and -1.77; in assay [15], -1.02 and -1.77; in assay [16], -0.159 and -0.21; with Torsin-1A (Homo sapiens) [17] it was -3.02 and -4.56. The composite z-score in the assay with Torsin-1A (Homo sapiens) [18] is -2.45 and 0.914; in assay [19], -1.62 and -1.85. In addition, the z-score in [7] is -0.38 and 0.344; in assay [9], 1.01 (inactive) and 1.33 (inactive); in assay [11], -0.118 (inactive) and 0.533 (inactive); in assay [12], -0.12 (inactive) and -1.45 (inactive); in assay [13], -1.31 (inactive) and -1.44 (inactive); in assay [14] it was -0.665 (inactive) and -0.279 (inactive).
